Screening data: PubChem BioAssay, National Center for Advancing Translational Sciences (NCATS)
Most compounds without a hit are left out; they make up all but 12% or so of the library.
Sfp inh – qHTS Assay for Inhibitors of Bacillus subtilis Sfp phosphopantetheinyl transferase (PPTase); 4'-phosphopantetheinyl transferase ffp (Bacillus subtilis), Q9F4F7; Biochemical Sfp PPTase activity, qHTS; Potency, µM, inactives show largest response in the series, negative = inhibition, actives largely listed as inhibitors; hit rate 3.5% among 310,000; AID 1490, 2009;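 also: the enzyme is Sfp with the accession as filed and its product quenches rhodamine fluorescence; 0% = enzyme reaction without inhibitor and -100% = no enzyme wells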
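Step 1, compound plus 15 nM Sfp-PPTase, 15 min, room temperature. Step 2, add rhodamine-CoA (5 uM) and BHQ-2-YbbR (12.5 uM). Step 3, read 525/598 nm fluorescence at 0 and 30 min.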
HP1b chromo inh – HTS for Inhibitors of HP1-beta Chromodomain Interactions with Methylated Histone Tails | AlphaScreen HP1-beta / biotin-H3K9me3 peptide binding | Potency, µM (top dose mostly 114 µM), for the others: at the top dose activity change, negative = inhibition, hits mostly inhibitors | hit rate 0.56% among 390,000 | AID 540317, 2011; also: nearly all actives have a fitted effect of over 70% in size
Target sequence (P83916 whole entry, looked up): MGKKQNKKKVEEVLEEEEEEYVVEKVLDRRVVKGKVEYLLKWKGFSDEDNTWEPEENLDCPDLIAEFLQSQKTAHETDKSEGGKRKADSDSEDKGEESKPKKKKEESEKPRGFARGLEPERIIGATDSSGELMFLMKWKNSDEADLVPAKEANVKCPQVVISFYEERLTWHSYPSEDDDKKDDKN
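HP1-beta protein (50 nM final) preincubated 30 min at room temperature with biotinylated H3(1-18)K9me3 peptide (50 nM) in PBS pH 7.4, 0.01% Tween-20, then compound added for 30 min. AlphaScreen streptavidin donor/nickel chelate acceptor beads (10 ug/mL final), 30 min dark, luminescence read.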
PLK1 PBD block – qHTS for Inhibitors of PLK1-PDB (polo-like kinase 1 - polo-box domain): Primary Screen; Potency, µM, for the others: max response, negative = inhibition, most hits filed as inhibitors; Serine/threonine-protein kinase PLK1 (Homo sapiens), P53350; hit rate 2.8% among 360,000; Plk1 PBD binding of FITC phosphopeptide, fluorescence polarization; also: series mostly up to about 57 µM; % is scaled to controls: 0 for no effect and ±100 for the full control effect; nearly all actives have a fitted effect of over 65% in size
JMJD2A Tudor inh – qHTS Assay for Inhibitors of JMJD2A-Tudor Domain; Lysine-specific demethylase 4A (Homo sapiens), O75164; AlphaScreen JMJD2A-Tudor / H3K4me3 peptide binding; Potency, µM (titrated, usually from 114 µM), inactives show at the top dose activity change, negative = inhibition, usual class: inhibitors; hit rate 4.4% among 390,000; also: % is scaled to controls: 0 for no effect and ±100 for the full control effect; nearly all actives have a fitted effect of over 50% in size
G9a block – qHTS Assay for Inhibitors of Histone Lysine Methyltransferase G9a; Histone-lysine N-methyltransferase EHMT2 (Homo sapiens), Q96KQ7; G9a H3K9 monomethylation, AlphaScreen, 2 h; Potency, µM (highest dose often 102 µM), for the others: at the highest dose activity, negative = inhibition, actives largely listed as inhibitors; hit rate 8.8% among 350,000; also: % is scaled to controls: 0 for no effect and ±100 for the full control effect; nearly all actives have a fitted effect of over 75% in size
Target sequence (Q96KQ7 913-1193 limits assumed): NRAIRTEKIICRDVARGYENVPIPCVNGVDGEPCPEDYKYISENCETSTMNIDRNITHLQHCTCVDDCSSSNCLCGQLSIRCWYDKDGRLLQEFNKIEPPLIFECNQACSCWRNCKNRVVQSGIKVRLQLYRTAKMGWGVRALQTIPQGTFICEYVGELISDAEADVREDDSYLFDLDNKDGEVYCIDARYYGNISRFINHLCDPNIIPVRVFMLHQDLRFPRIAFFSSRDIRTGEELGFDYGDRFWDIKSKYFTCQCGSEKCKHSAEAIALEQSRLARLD
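Methyltransferase reactions run at room temperature for 2 h (20 nM enzyme, 500 nM biotin-H3K9 peptide, 20 uM SAM) after a 15 min compound preincubation; product detected by AlphaScreen beads and anti-H3K9me1 antibody.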
BAZ2B inh – qHTS Assay for Inhibitors of BAZ2B; Bromodomain adjacent to zinc finger domain protein 2B (Homo sapiens), Q9UIF8; AlphaScreen BAZ2B-H3K14Ac peptide displacement; Potency, µM (series often up to 114 µM), for inactives: at the top dose activity change, negative = inhibition, hits mostly inhibitors; hit rate 4.4% among 360,000; AID 504333, 2011; also: % is scaled to controls: 0 for no effect and ±100 for the full control effect; nearly all actives have a fitted effect of over 60% in size
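BAZ2B (50 nM) with biotin-H3(5-23)K14Ac peptide (50 nM) in PBS pH 7.4, 0.01% Tween-20, preformed 30 min, then compound 30 min at room temperature; top concentration 110uM. AlphaScreen streptavidin donor/nickel chelate acceptor beads (10 ug/mL final), 20 min dark, signal read.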
The depositor's hits bear a star; u = inconclusive; x = not tested or not shown; [ ] = remark or other dose. Calls follow the shape of the dose curve; as a rule, active = well fitted curve in the direction sought with a large enough effect; inconclusive = small, poorly fitted or top-dose-only effect, or another doubt; inactive = no such curve, though single readings can be large; an effect the other way counts as inactive or inconclusive. Potency is read from the fitted curve at half-maximal effect.

SMILES	Sfp inh	HP1b chromo inh	PLK1 PBD block	JMJD2A Tudor inh	G9a block	BAZ2B inh
Cc1ccc(C)c2[nH]c(=O)c(CN(Cc3ccco3)C(=S)NCC3CCCO3)cc12 (centres undefined)	-18%	-6%	-9%	-20%	40µM*	u
COC(=O)[C@]12CCCCC=C1N(Cc1ccc(Cl)cc1Cl)C(=O)[C@H](CC(=O)NCc1cccc(C(F)(F)F)c1)C2	x	x	7%	x	x	x
O=C(CCCSc1nc2ccccc2s1)Nc1nccs1	-24%	37%	-6%	16%	-35%[59 µM]	2%
O=C(NCCn1c(C(F)(F)F)nc2ccccc21)[C@H]1CCCN1c1nc(CN2CCCCC2)cs1	14%	34%	-9%	-12%	-27%	1%
COc1ccc(CC(=O)Nc2cc(Cl)ccc2N2CCCC2)cc1	9%	11%	-7%	-26%	45µM*	-10%
O=c1[nH]c2ccc(S(=O)(=O)N3CCN(S(=O)(=O)c4ccc5c(c4)OCCO5)CC3)cc2[nH]c1=O	x	x	x	-20%	x	x
CCCCN1C(=O)C(CC(=O)NC(c2ccccc2)c2ccccc2)CC(C(=O)N(C(C)C)C(C)C)=C1C (centres undefined)	x	x	-4%	x	x	x
CC(C)c1cccc2nc3c(c([Si](C)(C)C(C)(C)C)c12)Cn1c-3cccc1=O	79µM*	x	x	x	x	x
CCOc1cc(/C=C2\SC(=S)N(N3CCOCC3)C2=O)ccc1O	24%	56%	-8%	-7%	-2%[12.7 µM]	0%
Cc1ccc(-n2cccc2/C=C2/C(=N)N3C(=NC2=O)SN=C3S(C)(=O)=O)cc1	-9%	-24%	u	16µM*	40µM*	45µM*
CCOc1cc(/C=N/NC(=O)c2cccnc2)ccc1O	20%	27%	7%	-10%	6%	-1%
CCc1oc2ccccc2c1C(=O)c1cc(I)c(O)c(I)c1	40µM*	x	x	x	-40%[59 µM]	x
O=c1c(-n2cncn2)c[nH]n1-c1cccc(Cl)n1	56µM*	u	-9%	50µM*	u	50µM*
O=C(Cc1cccs1)N/N=C/c1ccccn1	u	32%	1%	u	1.4µM*	-19%
COCCCn1c(SCC(=O)Nc2oc(C)c3c(C)n[nH]c(=O)c23)nc2ccccc2c1=O	x	19%	-2%	-4%	50µM*	-1%
COc1ccc(CNC(=O)CSc2nc(SC)ns2)cc1	2%	22%	-9%	-13%	45µM*	-7%
COc1cccc(/C=N/n2nnc3c(cnn3-c3ccccc3)c2=O)c1	25%	13%	3%	1%	88%[59 µM]	-5%
Cc1ccc(S(=O)(=O)/N=S(/c2ccccc2)C(C)C)cc1 (centres undefined)	18µM*	u	11µM*	-32%	4.5µM*	-2%
CCOc1ccccc1Nc1nc(-c2sc(NC(=O)c3cccc(Cl)c3)nc2C)cs1	-20%	u	u	u	40µM*	u
CCOC(=O)c1c(C)[nH]c(-c2csc(N)n2)c1C	35µM*	u	u	u	28µM*	u
O=C(COc1ccc([N+](=O)[O-])cc1)Nc1ccccc1N1CCCC1	11%	12%	-10%	u	6%	-15%
COc1ccc(C2C(=O)N(C3CCC(C)CC3)CC(=O)N2Cc2ccc(C)cc2)cc1OC (centres undefined)	x	19%	x	-13%	6%[59 µM]	-14%
O=C(Nc1ccc2oc(-c3ccccc3Cl)nc2c1)c1ncn[nH]1	-3%	10%	-3%	28µM*	u	50µM*
O=C1CC(c2ccco2)Sc2nc3ccccc3n21 (centres undefined)	u	19%	-6%	79µM*	45µM*	-32%
Cc1cc(OCCN2CCN(S(=O)(=O)c3ccccc3F)CC2)ccc1C(C)C	x	44%	4%	-1%	-15%[12.7 µM]	-12%
SMILES	Sfp inh	HP1b chromo inh	PLK1 PBD block	JMJD2A Tudor inh	G9a block	BAZ2B inh
Cc1ccccc1OCC(O)CN1CCN(CC(O)COc2ccccc2C)C(C)C1 (centres undefined)	u	u	1%	2µM*	18%[2.33 µM]	22µM*
CC(=O)Nc1ccc(C(=O)N2CCCc3ccccc32)cc1	11%	17%	-3%	4%	67%	-22%
Cc1ccc(NC(=O)COc2ccc(Br)cc2CO)cc1S(=O)(=O)N1CCOCC1	x	28%	3%	-9%	x	x
CC(=O)c1cccc2c(O)c(C3=Nc4ccccc4C3=O)[nH]c12	40µM*	-94%	u	45µM*	u	25µM*
Cn1c(=O)c2c(nc(NC(Cc3ccccc3)C(=O)O)n2Cc2ccccc2)n(C)c1=O (centres undefined)	6%	22%	-14%	-23%	56µM*	u
CCCn1c(=O)c2ccccc2n2c(SCC(=O)c3ccccc3)nnc12	2%	11%	-19%	25µM*	u	-28%
O=c1[nH]c(CSc2cccc[n+]2[O-])nc2ccccc12	45µM*	47%	-10%	-1%	x	-4%
COC(=O)CCC/C=C1/SCC(NC(=O)c2ccccc2)C1O (centres undefined)	-11%	14%	-27%	-22%	-49%[59 µM]	3%
CCC(CO)Oc1cc(NCc2cccc(O)c2)c2ncn(C(C)C)c2c1 (centres undefined)	x	10%	2%	-26%	x	x
COc1cc(OC)c2c(-c3ccccc3)cc(=O)oc2c1C(CCN1CCOCC1)c1ccc2c(c1)OCO2 (centres undefined)	u	u	-6%	32µM*	-44%[59 µM]	x
COC(=O)N[C@@H](/C=C/c1ccccc1)C[N+](=O)[O-]	14%	x	x	x	x	x
COC(=O)c1ccc(N2CCN(CC(=O)c3ccc(-c4ccccc4)cc3)CC2)c([N+](=O)[O-])c1	u	12%	-27%	-27%	45µM*	-36%[57.1 µM]
COc1ccc(N2CCN(C(=O)CN(Cc3ccccc3)S(C)(=O)=O)CC2)cc1	-2%	11%	-7%	-21%	50µM*	-28%
CSCC[C@H](NC(=O)N1CCn2c1nc1ccccc12)C(=O)NCc1ccccc1	26%	31%	-20%	u	45µM*	u
O=C(OCc1ccccc1)c1ccccc1	-9%	90%	-12%	67%	30%[12.7 µM]	x
O=CC(O)C1OC(=O)C(O)C1O (centres undefined)	x	u	u	22µM*	x	x
COc1ccc(-c2csc3nc(-c4cccnc4)nc(N4CCC(C(N)=O)CC4)c23)cc1OC	-32%	4%	u	-29%	u	-32%
Cc1nc2ncccn2c1-c1csc(NCc2ccco2)n1	8.9µM*	5%	u	-6%[57.1 µM]	u	u
CCCCN(CC(=O)NC1CCCC1)C(=O)C(=O)Nc1ccc2c(c1)OCCO2	17%	5%	u	79µM*	7%	0%
